This passage reports inhibition results from PubChem BioAssay AID488890 (Southern Research Specialized Biocontainment Screening …, 2010).

Molecules are shown by their SMILES. Out of some 320,000 compounds screened, about 1,300 (0.41%) were called active. Another 3% or so got no clear call; they are omitted. The rule behind the calls is not given here. A selection follows. Measured potencies and affinities stand elsewhere.

The nature of the experiment: growth inhibition of non-replicating M. tuberculosis (AID 488890).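 Note: plate controls were DMSO cells for no effect and high antibiotic wells for full effect.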 The note with it: Mycobacterium tuberculosis non-replicating, at 25 µM, stronger effect = higher value.
On to `Cc1cccc(CN2CCc3c([nH]c4ccccc34)C2C(C)(C)C)n1` (centres undefined), for which the inhibition is 14.5%.

Regarding `OC(CNCC1CCCO1)COc1ccc(OCC(O)CNCC2CCCO2)cc1` (centres undefined), the inhibition was found to be 10.8%.

As for `OC(CNCC1CCCO1)Cn1c2ccccc2c2ccccc21` (centres undefined), the inhibition stood at 25.3%.

In the case of `Cc1ccc(O)c(CNc2nccs2)c1`, the inhibition was -1.47%.

Turning to `O=C(CCNS(=O)(=O)c1ccc(OC(F)(F)F)cc1)N1CCN(C/C=C/c2ccccc2)CC1`, the inhibition worked out at 47.4%.

Turning to `O=C1CNC(=S)N1CCCn1ccnc1`, the inhibition amounted to 2.92%.

With `CC(=O)Nc1ccc(NC(=O)CCc2ccc(C)o2)cc1`, the inhibition is 16.7%.

Turning to `CCOC(=O)c1ccc(NC(=O)CCc2ccc(C)o2)cc1`, the inhibition turned out to be 79.2%.

On to `Cc1ccc(CCC(=O)Nc2ccc(C#N)cc2)o1`, for which the inhibition was determined as 50.3%.

With `Cc1ccc(CCC(=O)Nc2ccc(CC(=O)O)cc2)o1`, the inhibition worked out at 9.94%.

Take `O=C(N/N=C\c1ccncc1)c1ccccc1O`: the inhibition is 19.9%.

`O=C(N/N=C/c1ccc(OCc2ccccc2)cc1)c1ccco1`: the inhibition came to 6.81%.

For `Cc1noc(C)c1COC(=O)CCc1nc2ccccc2c(=O)[nH]1`, the inhibition is -4.31%.

`COc1ccc(NC(=O)Nc2c(O)ccc3ccccc23)cc1`: the inhibition was determined as 17.9%.

Turning to `COc1ccc(C(=O)Nc2ccc(O)c3ccccc23)cc1`, the inhibition turned out to be 75.7%.

Consider `CCCNc1nc2nc3ccccn3c(=O)c2cc1C(=O)NCCN1CCOCC1`, for which the inhibition was -18.1%.

Turning to `COc1ccc(-c2cc(C(=O)Nc3c(F)cc(F)cc3Br)no2)cc1`, the inhibition was 79.1%.

`O=C(Nc1c(F)cc(F)cc1Br)c1cc(-c2ccc(O)cc2)on1`: the inhibition worked out at 79.2%.

In the case of `CN(/N=C/C=C/c1ccccc1)C1=NS(=O)(=O)c2ccccc21`, the inhibition is -1.47%.

On to `O=S1(=O)N=C(N/N=C/c2ccccn2)c2ccccc21`, for which the inhibition amounted to 10.2%.

In the case of `COc1ccccc1NC(=O)CC1SC(=N)N(c2ccccc2)C1=O` (centres undefined), the inhibition was -5.17%.

Turning to `Cc1cc(S(=O)(=O)NCCC2=CCCCC2)ccc1Br`, the inhibition was found to be 34.3%.

With `O=C(NC(=S)NCC1CCCO1)c1ccc(Br)o1` (centres undefined), the inhibition is -17.8%.

Take `NS(=O)(=O)c1ccc(NC(=O)Cn2nc(C(=O)O)c3ccccc3c2=O)cc1`: the inhibition is 2.92%.

Turning to `Cc1ccc2cc(/C=N/NC(=O)CN3CCOCC3)c(Cl)nc2c1`, the inhibition was 6.43%.

In the case of `COc1cc(C2N(c3ccc(Cl)cc3)C(=O)C3CCCN32)cc(OC)c1OC` (centres undefined), the inhibition is -23.2%.

In the case of `CCc1nnc(NC(=O)c2c(-c3ccccc3)noc2C)s1`, the inhibition was 13.3%.

As to `COc1ccc(Cc2nnc(NC(=O)c3c(-c4ccccc4)noc3C)s2)cc1`, the inhibition came to 4.39%.

For the compound `CC1(C)CC(=O)C(Sc2ccccc2C(=O)O)=C(O)C1`, the inhibition was -8.16%.

Regarding `COc1ccc(C(=O)C[n+]2ccc3c(c2)nc(-c2ccccc2)n3C)cc1`, the inhibition amounted to 65.3%.

For `O=C(CN1CCN(c2ccc(Cl)cc2)CC1)Nc1cccc(F)c1`, the inhibition turned out to be 69%.

As for `COCc1cc(C)nc2sc(C(=O)N3CCCC3)c(N)c12`, the inhibition was found to be 3.21%.

Consider `CCC(CC)c1nnc(NC(=O)c2cc(-c3ccccc3)nc3ccccc23)s1`, for which the inhibition stood at 18.4%.

For `CCC(CC)c1nnc(NC(=O)c2ccco2)s1`, the inhibition stood at 14.7%.

As usually defined, the inhibition is the change of the read-out against control, counted positive when it falls.
